Most compounds without a hit are left out; they make up all but 5.9% or so of the library.
VP16 counter = VP16 counterscreen qHTS for inhibitors of ROR gamma transcriptional activity; Drosophila S2 Gal4-VP16 UAS-luciferase, luminescence, 20 h; Potency, µM (doses to about 53.6 µM), for the others: at the highest dose activity, negative = inhibition, hits mostly inhibitors; actives 3.5% (n = 310,000); AID 2546, 2010;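 further: Gal4-VP16 expression switched on by copper sulfate through the metallothionein promoter; on the % scale 0 is the no-effect control and ±100 the full control effect; nearly all actives have a fitted effect of over 50% in size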
GLP1R ag = qHTS of GLP-1 Receptor Agonists; HEK293 GLP-1R CRE-luciferase, luminescence, 4-6 h; cells express a hypersensitive GLP-1R form; Potency, µM (highest dose often 45.6 µM), for inactives: at the highest dose activation, hits mostly activators; actives 0.007% (n = 380,000); AID 624172, 2012; further: % of control where 0% means no effect
GLP-1R inv ag = qHTS of GLP-1 Receptor Inverse Agonists (Inhibition Mode); HEK293 GLP-1R CRE-luciferase, luminescence, 24 h; GLP-1R form is constitutively active; Potency, µM (top dose mostly 38.3 µM), for the others: top-dose activity change, negative = inhibition, usual class: inhibitors; actives 1.6% (n = 410,000); further: on the % scale 0 is the no-effect control and ±100 the full control effect; nearly all actives have a fitted effect of over 55% in size
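Seeding at 200 cells/uL, 12 h culture, 24 hr compound treatment, then luciferase reagent and a luminescence read; cells are HEK293 stably expressing a constitutively active GLP-1R plus cAMP-responsive luciferase.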
RORgamma inh = qHTS for inhibitors of ROR gamma transcriptional activity; Nuclear receptor ROR-gamma (Mus musculus), P51450; Drosophila S2 Gal4-RORgamma UAS-luciferase reporter, 20 h; actives 5.4% (n = 310,000); AID 2551, 2010; Potency, µM (top dose mostly 53.6 µM), inactives show at the highest dose activity change, negative = inhibition, hits mostly inhibitors; further: on the % scale 0 is the no-effect control and ±100 the full control effect; nearly all actives have a fitted effect of over 60% in size
Target sequence (P51450 whole entry, looked up, the tested form may be a part): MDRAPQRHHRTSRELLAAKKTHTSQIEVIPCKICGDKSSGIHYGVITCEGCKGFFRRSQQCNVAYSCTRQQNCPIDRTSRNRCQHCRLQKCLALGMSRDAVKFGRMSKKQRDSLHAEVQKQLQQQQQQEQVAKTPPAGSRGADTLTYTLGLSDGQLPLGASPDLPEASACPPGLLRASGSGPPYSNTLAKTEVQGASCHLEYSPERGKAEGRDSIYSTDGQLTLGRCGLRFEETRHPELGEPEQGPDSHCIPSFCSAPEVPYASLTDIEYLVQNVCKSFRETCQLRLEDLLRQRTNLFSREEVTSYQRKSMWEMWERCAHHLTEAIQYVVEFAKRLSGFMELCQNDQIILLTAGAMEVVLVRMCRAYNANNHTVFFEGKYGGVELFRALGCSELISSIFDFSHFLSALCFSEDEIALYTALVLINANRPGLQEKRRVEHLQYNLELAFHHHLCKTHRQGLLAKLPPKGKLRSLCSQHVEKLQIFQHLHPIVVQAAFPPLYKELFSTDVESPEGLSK
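Read-out: Photinus luciferase luminescence; inhibitors lower reporter signal. Insect Schneider cells with Gal4-ROR gamma fusion under metallothionein promoter, UAS reporter; 700 uM final copper sulfate induction, 20 hr, ambient temperature.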
HEK293 tox = qHTS of GLP-1 Receptor Inverse Agonists: Cytotox Screen; Potency, µM (titrated, usually from 38.3 µM), inactives show at the highest dose activity change, negative = inhibition, most hits filed as inhibitors; HEK293 cAMP-luciferase reporter cells, luminescence, 24 h; actives 0.13% (n = 410,000);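 further: loss of luciferase light is scored as toxicity; on the % scale 0 is the no-effect control and ±100 the full control effect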
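Compound-treated cells are incubated 24 hr at 37 deg C under 5% CO2 after a 12 hour attachment period, then luciferase detection reagent is added and luminescence is measured following 12 min at room temperature; lowered signal indicates toxicity.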
An asterisk follows results filed as active; [ ] = dose if it differs, or a comment. The call rests on the fitted dose curve; in most records, active means well fitted curve in the direction sought with a large enough effect; inconclusive means small, poorly fitted or top-dose-only effect, or another doubt; inactive means no such curve, though single readings can be large; an effect the other way counts as inactive or inconclusive. Potency means the concentration at half of the fitted maximal effect.

`CC(C)C[C@H](NC(=O)c1nc[nH]c1C(=O)N[C@@H](CCCCNC(=O)OC(C)(C)C)C(=O)OC(C)(C)C)C(=O)OC(C)(C)C` gave VP16 counter 11µM*, GLP1R ag -3%, GLP-1R inv ag 5%, RORgamma inh 5µM* and HEK293 tox 1%.
For COc1ccc(N2CCN(CCCNC(=O)c3nnc(Cc4ccccc4Cl)o3)CC2)cc1 the results were GLP-1R inv ag inconclusive and HEK293 tox -9%.
CSc1nc2ccc(Cl)cc2[nH]1 was read as VP16 counter -16%, GLP1R ag 5%, GLP-1R inv ag 67%, RORgamma inh 1% and HEK293 tox 9%.
Screening COc1ccc(NC(=S)Nc2cc(C)cc(C)n2)cc1OC returned VP16 counter inconclusive, GLP1R ag -3%, GLP-1R inv ag 10%, RORgamma inh 46% and HEK293 tox -13%.
`Fc1cccc(/C=N/Nc2nc3ccccc3[nH]2)c1` gave VP16 counter inconclusive, GLP1R ag 1%, GLP-1R inv ag 2%, RORgamma inh 10µM* and HEK293 tox inconclusive.
Screening S=c1nn[nH]n1C12CC3CC(CC(C3)C1)C2 returned VP16 counter 7.1µM*, GLP1R ag -1%, GLP-1R inv ag -19%, RORgamma inh 2.5µM* and HEK293 tox -23%.
For CCSC(=S)c1c(C)[nH]n(-c2ccccc2)c1=O the results were VP16 counter 1.1µM*, GLP1R ag -7%, GLP-1R inv ag -18%, RORgamma inh 0.35µM* and HEK293 tox -31%.
Screening CCOc1ccc(CN2CCN(Cc3[nH]c4ccc(OC)cc4c3C)CC2CCO)cc1 (stereo not drawn) returned VP16 counter -17%, GLP1R ag 6%, GLP-1R inv ag 13µM*, RORgamma inh 3% and HEK293 tox -22%.
Screening Cc1cc(Nc2ccccc2C)nc(-n2nc(C)cc2C)n1 returned GLP-1R inv ag -20% and HEK293 tox 1%.
For COC(=O)c1cc(Sc2c(Cl)cccc2Cl)ccn1 the results were VP16 counter 6%[10 µM], GLP1R ag 9%, GLP-1R inv ag inconclusive, RORgamma inh inconclusive and HEK293 tox -8%.
Screening Nc1cccc(-c2nc3cc(S(=O)(=O)c4ccc5oc(-c6cccc(N)c6)nc5c4)ccc3o2)c1 returned VP16 counter 5µM*, GLP1R ag 0%, GLP-1R inv ag inconclusive, RORgamma inh 4.5µM* and HEK293 tox -36%.
Screening Cc1[nH]c2c(C)cccc2c1CCNC(=O)c1ccc2c(c1[N+](=O)[O-])C(=O)c1ccccc1C2=O returned VP16 counter inconclusive, GLP1R ag -12%, GLP-1R inv ag inconclusive, RORgamma inh 6.3µM* and HEK293 tox inconclusive.
`COC(=O)C1=C[C@@H](C(=O)OC)C2C3=C(C(=O)[C@@]2(C)NC(=O)c2ccccc2)[C@H](c2ccccc2)n2c(=O)n(-c4ccccc4)c(=O)n2[C@@H]3C1` (stereo partly drawn) gave VP16 counter -9% and RORgamma inh 0%.
C(=C\c1ccccc1)/C=N/Nc1nc2ccccc2[nH]1 was read as VP16 counter 5µM*, GLP1R ag 14%, GLP-1R inv ag -1%, RORgamma inh 3.2µM* and HEK293 tox inconclusive.
Screening Cc1ccc(N2CCN(S(=O)(=O)N3CCCCC3)CC2)cc1Cl returned VP16 counter -1%, GLP1R ag 20%, GLP-1R inv ag 24%, RORgamma inh inconclusive and HEK293 tox -3%.
`Cc1ccc(C(=O)N/N=C2/NC(=O)CC(C(=O)Nc3ccccc3)S2)cc1` (stereo not drawn) gave VP16 counter 5.6µM*, GLP1R ag -8%, GLP-1R inv ag 11%, RORgamma inh 3.2µM* and HEK293 tox 20%.
CCN(CC(=O)NC(=O)NCc1ccco1)Cc1nc2ccccc2c(=O)[nH]1 was read as VP16 counter 1.1µM*, GLP1R ag 0%, GLP-1R inv ag -12%, RORgamma inh 0.56µM* and HEK293 tox 11µM*.
CCOC(=O)C1CCN(C(c2ccc(SC)cc2)c2c(O)cc(C)n(Cc3ccco3)c2=O)CC1 (stereo not drawn) was read as GLP-1R inv ag -25% and HEK293 tox -7%.
Screening O=C(N/N=C/c1c[nH]c2ccccc12)c1ccncc1 returned VP16 counter inconclusive, GLP1R ag 1%, GLP-1R inv ag 5%, RORgamma inh inconclusive and HEK293 tox 17%.
Screening Cc1ccc(CNC(=O)C(Cc2ccccc2)NS(=O)(=O)c2cccs2)cc1 (stereo not drawn) returned VP16 counter -3%, GLP1R ag 0%, GLP-1R inv ag inconclusive, RORgamma inh -7% and HEK293 tox -1%.
For COc1cccc([C@@H]2Oc3ccc(Br)cc3C(=O)[C@H]2OC(=O)NS(=O)(=O)c2ccc(C)cc2)c1 the results were VP16 counter 7% and RORgamma inh -6%.
For O=C1C(Cl)=C(NC2CCc3ccccc32)C(=O)c2ncccc21 (stereo not drawn) the results were VP16 counter 4.5µM* and RORgamma inh 4.5µM*.
`Cc1ccc(NC(=O)c2cc3ccccn3n2)cc1F` gave GLP-1R inv ag -4% and HEK293 tox 0%.
Screening CCn1c(-c2ccc(C(C)(C)C)cc2)n[nH]c1=S returned VP16 counter 3.2µM*, GLP1R ag 8%, GLP-1R inv ag inconclusive, RORgamma inh inconclusive and HEK293 tox -12%.
For CCOc1ccc(C2C=C(c3ccc(C)cc3)Nc3ncnn32)cc1 (stereo not drawn) the results were VP16 counter -6% and RORgamma inh 11µM*.
`CCNc1nc(C23CC4CC(CC(C4)C2)C3)cs1` gave VP16 counter inconclusive, GLP1R ag 5%, GLP-1R inv ag 2.8µM*, RORgamma inh 10µM* and HEK293 tox -28%.
For COc1cc(OC)cc(C(=O)Nc2nnc(-c3cccnc3)o2)c1 the results were VP16 counter 4.5µM*, GLP1R ag -3%, GLP-1R inv ag 8%, RORgamma inh 1.4µM* and HEK293 tox 8%.
For CC(=O)Nc1ccc(NC(=S)Nc2ccc(F)cc2)cc1 the results were VP16 counter -2%, GLP1R ag 5%, GLP-1R inv ag -17%, RORgamma inh -26% and HEK293 tox 6%.
N#C/C(=C(/O)COC(=O)CCCNC(=O)c1ccc(Cl)cc1)c1nc2ccccc2[nH]1 was read as VP16 counter inconclusive, GLP1R ag -8%, GLP-1R inv ag inconclusive, RORgamma inh 11µM* and HEK293 tox inconclusive.
Screening C1COC1 returned VP16 counter 8% and RORgamma inh -26%.
For COCCn1c(=O)cnc2cnc(Oc3ccccc3)nc21 the results were VP16 counter 13% and RORgamma inh 12%.

Compound activity as filed in PubChem.
